Results filed as inconclusive are left out. A call without a number means that no potency is given here. Calls of active or inactive are those of the source. The call rests on the fitted dose curve; in most records, active means well fitted inhibition curve with a large enough effect; inconclusive means small, poorly fitted or top-dose-only effect; inactive means flat fitted curve, though single readings scatter.
Each molecule was assayed against Phospholipid hydroperoxide glutathione peroxidase GPX4 (Homo sapiens) (UniProt P36969) (assay: Primary qHTS Assay for Inhibitors of Recombinant Selenoprotein Glutathione Peroxidase 4 (GPX4) (AID 1845192; further: nearly all actives have a fitted effect of over 65% in size)). Conditions: recombinant GPX4, GR-coupled NADPH fluorescence, 15 min; series mostly up to 50 µM.
From the text: Assay Provider: Elias S.J. Arner MD PhD.
Department of Medical Biochemistry and Biophysics
Karolinska Institutet, Solna, Stockholm, Sweden
Selenoprotein glutathione peroxidases (GPX), like the ubiquitously expressed GPX1 and the ferroptosis modulator GPX4, enact their antioxidant activities by reducing hydroperoxides using glutathione. […] GPX1 and GPX4 inhibitors have thus shown promise as anti-cancer agents. Existing inhibitors are often promiscuous, or modulate GPX activity only indirectly, so novel direct inhibitors identified through screening against GPX1 and GPX4 could be valuable. Here, we developed optimized glutathione reductase (GR)-coupled GPX assays for the biochemical high-throughput screen (HTS) of almost 12,000 compounds with known mechanisms of action. Initial hits were triaged using a GR counter-screen, assessed for isoform specificity using a separate GPX2 assay, and were assessed for general selenocysteine-targeting activity using a thioredoxin reductase (TXNRD1) assay. With this suite of assays, we identified novel GPX1/GPX2- and GPX4-specific inhibitors and can here present a validated pipeline for future discovery research for selenoprotein-targeting agents.
SEQUENCE No. (e.g., 1, 2, 3, etc.); […] (e.g., Cells, Incubation, Reagent, etc.); VALUE; DESCRIPTION.
1; Reagent 1; 3 uL; 333.33 nM GPx4 enzyme or no enzyme control in 1536-well, black, solid Greiner assay plate.
2; Compound; 25 nL; Kalypsis pin tool (Wako USA) equipped with a 1536-well pin head.
3; Incubation; 30 min; room temperature.
4; Reagent 2; 1 uL; 500 nM GR, 5 mM GSH, 2.5 mM NADPH solution
5; Reagent 3; 1 uL; 2.5 mM CHP in 50% EtOH.
6; Detection; Fluorescence; ViewLux microplate reader, excitation 340 nm and emission 450 nm.
7; Incubation; 15 min; room temperature.
8; Detection; Fluorescence; ViewLux microplate reader, excitation 340 nm and emission 450 nm.
NOTES (numbers refer to Sequence numbers above)
1. 3 µL of 333.33 nM GPX4 and 0.016% BSA in assay buffer (50 mM Tris-HCl, 2 mM EDTA (pH 7.5), 150 mM NaCl) was added to columns 3-48 of 1536-well plates using a BioRAPTR Flying Reagent Dispenser (Let's Go Robotics (LGR), Carlsbad, CA). A no-enzyme control (0.01% BSA in TES assay buffer) was added to columns 1-2.
2. 25 nL, library and DMSO controls were added to each well with a pin tool (Kalypsys).
3. The assay plates were incubated for 30 minutes at room temperature.
4. 1 µL of master mix (500 nM glutathione reductase (GR), 5 mM reduced glutathione (GSH), 2.5 mM NADPH in assay buffer) was added.
5. 1 µL of cumene hydroperoxide (CHP) ([2.5 mM] in 50% EtOH) was then added within 5 minutes to initiate the reaction. Final concentrations were: 200 nM GPX4, 1 mM GSH, 0.5 mM CHP, 0.5 mM NADPH, 100 nM GR, 0.01% BSA.
6. Initial fluorescence readout (t=0) at 340/450 nm was measured using a ViewLux multimodal detector (PerkinElmer, Waltham, MA).
8. Endpoint fluorescence readout (t=15) at 340/450 nm was measured 15 min after room temperature incubation.
Potency means the concentration at half of the fitted maximal effect.

Chain of Phospholipid hydroperoxide glutathione peroxidase GPX4 (Homo sapiens) (P36969 whole entry, looked up): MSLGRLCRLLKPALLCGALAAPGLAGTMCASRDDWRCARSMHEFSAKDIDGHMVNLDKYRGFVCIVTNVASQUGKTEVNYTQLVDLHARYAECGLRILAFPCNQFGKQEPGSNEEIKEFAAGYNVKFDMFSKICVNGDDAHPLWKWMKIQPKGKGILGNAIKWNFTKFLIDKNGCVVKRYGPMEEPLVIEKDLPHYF

Structure (SMILES) | Potency
CC(=O)N1CCN([C@H]2CCN(C(=O)N(C)[C@H](C)c3cc(C(F)(F)F)cc(C(F)(F)F)c3)[C@@H](c3ccc(F)cc3C)C2)CC1 | inactive
CCCCC(=O)N(Cc1ccc(-c2ccccc2-c2nn[nH]n2)cc1)C(C(=O)O)C(C)C (stereo not given) | inactive
O=S(=O)(c1cccc2ccccc12)n1ccc2ccc(N3CCN4CCCC4C3)cc21 (stereo not given) | inactive
CC[C@H](C)[C@H]1O[C@]2(CC[C@@H]1C)C[C@@H]1C[C@@H](C/C=C(\C)[C@@H](O[C@H]3C[C@H](OC)[C@@H](O[C@H]4C[C@H](OC)[C@@H](O)[C@H](C)O4)[C@H](C)O3)[C@@H](C)/C=C/C=C3\CO[C@@H]4[C@H](O)C(C)=C[C@@H](C(=O)O1)[C@]34O)O2 | inactive
CCC(=O)Nc1cccc(Oc2nc(Nc3ccc(N4CCN(C)CC4)cc3OC)ncc2Cl)c1 | inactive
CCCC[C@@H](C=O)NC(=O)[C@H](CC(C)C)NC(=O)OCc1ccccc1 | inactive
CC(C)C(N)C(=O)OCC(CO)OCn1cnc2c(=O)[nH]c(N)nc21 (stereo not given) | inactive
COc1cccc(CNC(=O)Nc2nc(-c3ccncc3)cs2)c1 | inactive
Cc1ccccc1C(=O)Nc1ccc(C(=O)N2CCC[C@@H](O)c3cc(Cl)ccc32)c(C)c1 | inactive
Oc1ccc(Nc2nc(-c3ccc(Cl)cc3)cs2)cc1 | inactive
COc1ccccc1NC(=O)Nc1ccc2ccccc2c1 | inactive
CC1OC2OC3C(OCC(O)C3O)OC(=O)C34CCC(C)(C)CC3C3=CCC5C6(C)CC(O)C(OC7OC(CO)C(O)C(O)C7OC7OCC(OC(=O)CC(C)(O)CC(=O)OC1C(OC1OCC(O)C(O)C1O)C2O)C(O)C7O)C(C)(CO)C6CCC5(C)C3(C)CC4O (stereo not given) | inactive
COc1ccc2c(c1)C[C@H](C(=O)Nc1ccc(-c3cn[nH]c3)cc1OCCN(C)C)CO2 | inactive
FC(F)(F)c1ccc(CNc2ccc(Cc3c[nH]c4ncccc34)cn2)cc1 | inactive
O=C(c1ccc(F)c(F)c1Nc1ccc(I)cc1F)N1CC(O)([C@@H]2CCCCN2)C1 | inactive
COC1CC(=O)C23C(=O)NC(CC(C)C)C2C(C)C(C)=CC3/C=C(\C)CCC(O)C1O (stereo not given) | inactive
COc1ccc2c(c1)CC[C@@H]1[C@@H]2CC[C@]2(C)[C@@H](NCCCCCCN3C(=O)C=CC3=O)CC[C@@H]12 | inactive
N#C[C@@H]1C[C@@H]2C[C@@H]2N1C(=O)[C@@H](N)C12CC3CC(CC(O)(C3)C1)C2 | inactive
O=[N+]([O-])c1ccc(-[n+]2nc(-c3ccccc3)nn2-c2ccc(I)cc2)cc1 | inactive
O=C(Nc1cc(Oc2cc(F)c(NC(=O)C3(C(=O)Nc4ccc(F)cc4)CC3)cc2F)ccn1)C1CC1 | inactive

Structure (SMILES) | Potency
Fc1ccc(C2CCNC[C@H]2COc2ccc3c(c2)OCO3)cc1 (stereo not given in full) | inactive
CCOC(=O)CCC(=O)O[C@H]1[C@H](O[C@@H]2[C@@H](C)[C@H](O[C@H]3C[C@@](C)(OC)[C@@H](O)[C@H](C)O3)[C@@H](C)C(=O)O[C@H](CC)[C@@](C)(O)[C@H](O)[C@@H](C)C(=O)[C@H](C)CC2(C)O)O[C@H](C)C[C@@H]1N(C)C (stereo not given in full) | inactive
COc1ccc(Cl)cc1[C@@]1(F)C(=O)Nc2cc(C(F)(F)F)ccc21 | inactive
COc1ccc(NS(=O)(=O)c2sc3ccc(Cl)cc3c2C)cc1N1CCNCC1 | inactive
C[C@@H]1COCCN1c1cc(C2(S(C)(=N)=O)CC2)nc(-c2ccnc3[nH]ccc23)n1 (stereo not given in full) | 20.2 µM (active)
COc1cccc(NC[C@@H](O)Cn2c3ccc(Br)cc3c3cc(Br)ccc32)c1 | inactive
CCS(=O)(=O)N(Cc1cccnc1)c1cccc(-c2ccc(C#N)cc2)c1 | inactive
CNc1ccc([N+](=O)[O-])cc1-n1cnc(-c2ccc(C(F)(F)F)cc2)c1 | inactive
C[C@@H](O[C@H]1OCCN(Cc2n[nH]nc2CN(C)C)[C@H]1c1ccc(F)cc1)c1cc(C(F)(F)F)cc(C(F)(F)F)c1 | inactive
C[S+](CC[C@H](N)C(=O)O)C[C@H]1O[C@@H](n2cnc3c(N)ncnc32)[C@H](O)[C@H]1O (stereo not given in full) | inactive
COc1cc(OC)cc(N(CCNC(C)C)c2ccc3ncc(-c4cnn(C)c4)nc3c2)c1 | inactive
C=C(C(=O)O)C1CC2=C(C)C(=O)CC2C(C)CC1O (stereo not given) | inactive
N#CCC(C1CCCC1)n1cc(-c2ncnc3[nH]ccc23)cn1 (stereo not given) | 18 µM (active)
COc1ccc(C(=O)N(CCC(C)C)Cc2nc(C)c(C)n2Cc2ccccc2C)c(OC)c1 | inactive
C=C1C(=O)O[C@@H]2C[C@@H](C)[C@]34C[C@]5(C(=O)O[C@H]6CC(C)=C([C@H](C)CCCO)[C@H](OC(=O)C(C)CC)[C@H]65)[C@@H](C(C)=C3C[C@@H]12)[C@H]4OC(C)=O (stereo not given in full) | inactive
CC1(C)CC[C@]2(C(=O)OC3OC(CO)C(O)C(O)C3O)CC[C@]3(C)C(=CCC4[C@@]5(C)CC[C@H](OC6OC(C(=O)O)C(O)C(O)C6O)C(CO)(CO)C5CC[C@]43C)[C@@H]2C1 (stereo not given in full) | inactive
OCC(CO)(CO)NCC(O)Cn1c2ccc(Cl)cc2c2cc(Cl)ccc21 (stereo not given) | inactive
CCOc1cc(CNC2CCCC2)cc(Cl)c1OCc1ccc(Cl)cc1 | inactive
COC1(c2sc3c(N4CCOCC4)nc(-c4cnc(N)nc4)nc3c2C)COC1 | inactive
CC1(C)CC23[C@@H]4CC(=O)[C@@H]2COC(=O)[C@@H]3CC[C@H]41 | inactive

Reference: PubChem BioAssay (NCATS)
